The chains are these.
B1: PhoQ; a variant is named by its letters at X, in order, P23837 (parent)
chain: MKKLLRLFFPLSLRVRFLLATAAVVLVLSLAYGMVALIGYSVSFDKTTFRLLRGESNLFYTLAKWENNKLHVELPENIDKQSPTMTLIYDENGQLLWAQRDVPWLMKMIQPDWLKSNGFHEIEADVNDTSLLLSGDHSIQQQLQEVREDDDDAEMTHSVAVNVYPATSRMPKLTIVVVDTIPVELKSSYMVWSWFIYVLSANLLLVIPLLWVAAWWSLRPIEALAKEVRELEEHNRELLNPATTRELTSLVRNLNRLLKSERERYDKYRTTLTDLTHSLKTPLXXLQXXLRSLRSEKMSVSDAEPVMLEQISRISQQIGYYLHRASMRGGTLLSRELHPVAPLLDNLTSALNKVYQRKGVNISLDISPEISFVGEQNDFVEVMGNVLDNACKYCLEFVEISARQTDEHLYIVVEDDGPGIPLSKREVIFDRGQRVDTLRPGQGVGLAVAREITEQYEGKIVAGESMLGGARMEVIFGRQHSAPKDE

153 variants from a collection of fitness landscapes (doi:10.1126/science.1257360) can be followed below.

Whole data set: some 140,000 sequences, median “enrichment ratio after two sorts for PhoP signalling” near 0, cut for the highest 2% near 11. The list comes from a sample in which the highest values are over-represented; it also holds similar and randomly drawn sequences.

In the assay the parent is B1. The assay can be described thus: enrichment ratio after two sorts for PhoP signalling (ratio (wild type AVST 3.29)); higher = more functional. Particulars: with PhoP (E. coli).
For the variant HPIF, the enrichment ratio is at most 0.25.
For the variant QEVH, the enrichment ratio is at most 0.25.
With WIVH, the enrichment ratio was at most 0.25.
As for TEVH, the enrichment ratio was 16.3.
In the case of LCVH, the enrichment ratio is at most 0.25.
The result for AIVH reads 15; that for TSVH, 11.7.
On to MEVH, for which the enrichment ratio came to 1.05.
On to TSCS, for which the enrichment ratio was 14.7.
KSCS: the enrichment ratio is at most 0.25.
The figure for TSCK is 3.25; for AHVH it is at most 0.25.
Regarding KSVH, the enrichment ratio was at most 0.25.
Consider VGWK, for which the enrichment ratio is at most 0.25.
With ATFQ, the enrichment ratio was 2.02.
As to FKND, the enrichment ratio is at most 0.25.
For AFSM, the enrichment ratio is 0.932.
Consider RMFW, for which the enrichment ratio was at most 0.25.
The figure for YSCV is 15.6.
KSCI: the enrichment ratio is at most 0.25.
Turning to STVH, the enrichment ratio worked out at 8.82.
With SSVH, the enrichment ratio was 14.4.
The figure for TSCE is 8.23; for YSCI it is 2.62.
The result for TSCI reads 14.8; that for KSCV, at most 0.25.
As to KYVH, the enrichment ratio is at most 0.25.
The result for YRCV reads at most 0.25; that for TSCV, 17.3.
For FSCV, the enrichment ratio amounted to 9.84.
In the case of TRVP, the enrichment ratio was at most 0.25.
In the case of GWST, the enrichment ratio was at most 0.25.
For the variant PYLQ, the enrichment ratio was at most 0.25.
Consider FLFH, for which the enrichment ratio was at most 0.25.
Take RFWY: the enrichment ratio was at most 0.25.
Take LSFF: the enrichment ratio amounted to 0.737.
Take MSSN: the enrichment ratio was at most 0.25.
Consider RYDM, for which the enrichment ratio is at most 0.25.
For the variant PWRP, the enrichment ratio was at most 0.25.
In the case of AMPS, the enrichment ratio is at most 0.25.
FSCT: the enrichment ratio was at most 0.25.
On to TSCT, for which the enrichment ratio worked out at 18.9.
Turning to KSCA, the enrichment ratio was at most 0.25.
The figure for TSCQ is 21.3.
For the variant SLVH, the enrichment ratio was found to be 2.06.
Take NSCA: the enrichment ratio is at most 0.25.
With KSCT, the enrichment ratio is at most 0.25.
Turning to TSCA, the enrichment ratio stood at 15.2.
Turning to NSCQ, the enrichment ratio is at most 0.25.
Turning to SRVH, the enrichment ratio was at most 0.25.
The result for KSCQ reads at most 0.25.
As to SEVH, the enrichment ratio was determined as 17.3.
AGPW: the enrichment ratio was at most 0.25.
The result for MEVW reads at most 0.25; that for DAWH, at most 0.25; that for VVRK, at most 0.25.
The figure for EQCP is at most 0.25; for QPNQ it is at most 0.25; for MFMV it is at most 0.25.
In the case of FTNT, the enrichment ratio was at most 0.25.
Consider TGEC, for which the enrichment ratio was determined as 1.95.
The result for SFRM reads at most 0.25; that for FVEG, at most 0.25.
FWMV: the enrichment ratio is at most 0.25.
Regarding MDAY, the enrichment ratio is at most 0.25.
For NVLK, the enrichment ratio was at most 0.25.
Regarding MAQN, the enrichment ratio is at most 0.25.
On to MEAT, for which the enrichment ratio was 17.9.
With MMWN, the enrichment ratio is at most 0.25.
As for MCAN, the enrichment ratio came to 22.5.
Take MCVN: the enrichment ratio was at most 0.25.
As for MCAT, the enrichment ratio turned out to be 4.13.
For MAAN, the enrichment ratio is 14.7.
The result for MCDN reads at most 0.25.
The result for MKAT reads at most 0.25; that for FDAN, at most 0.25.
The result for MCWN reads 16.1; that for MCNL, at most 0.25; that for DHKR, at most 0.25.
Consider LPWC, for which the enrichment ratio is at most 0.25.
The result for DVVV reads at most 0.25; that for VKNA, at most 0.25.
RHPV: the enrichment ratio is at most 0.25.
The result for YEDC reads at most 0.25; that for NEIN, at most 0.25; that for TEIN, 5.99.
Regarding TEAN, the enrichment ratio came out at 29.6.
Take MEAN: the enrichment ratio was determined as 32.4.
The result for MEIN reads 11.2; that for MDNT, at most 0.25; that for MDAT, 25.1.
Consider QEAN, for which the enrichment ratio is 2.7.
Turning to MFAN, the enrichment ratio was at most 0.25.
With MDLT, the enrichment ratio was at most 0.25.
As to MKAN, the enrichment ratio is at most 0.25.
Take MDIN: the enrichment ratio is at most 0.25.
For the variant IEYH, the enrichment ratio is at most 0.25.
With FRYS, the enrichment ratio is at most 0.25.
As for FLVW, the enrichment ratio is at most 0.25.
The result for QNFD reads at most 0.25; that for KLKV, at most 0.25.
The result for KLAV reads at most 0.25; that for SLAV, 9.05; that for TGAV, 17.1.
As to GTAV, the enrichment ratio is at most 0.25.
For NGAV, the enrichment ratio was at most 0.25.
In the case of TLKV, the enrichment ratio was 48.4.
LLKV: the enrichment ratio was at most 0.25.
In the case of GGAV, the enrichment ratio amounted to 23.8.
For the variant NIAV, the enrichment ratio is at most 0.25.
In the case of RGAV, the enrichment ratio is at most 0.25.
TLAV: the enrichment ratio was 11.9.
The result for FLFA reads 0.339; that for HVFA, at most 0.25; that for EHCF, at most 0.25.
For the variant FDAV, the enrichment ratio is at most 0.25.
ADAV: the enrichment ratio is 5.88.
As to TDAV, the enrichment ratio is 11.6.
ERLI: the enrichment ratio is at most 0.25.
VDMS: the enrichment ratio was at most 0.25.
Consider SQSS, for which the enrichment ratio came out at 11.6.
As to TVSS, the enrichment ratio is 11.6.
With PLSS, the enrichment ratio is at most 0.25.
The result for KYSS reads at most 0.25; that for NVSS, at most 0.25.
The result for SLSS reads 6.86; that for SRSS, at most 0.25.
For the variant VLSS, the enrichment ratio amounted to 0.29.
Take SPSS: the enrichment ratio is at most 0.25.
The result for TLSS reads 12; that for SESS, 13.9; that for SDSS, 0.569.
As to RKAE, the enrichment ratio was at most 0.25.
Turning to AYPP, the enrichment ratio was at most 0.25.
As for PNHN, the enrichment ratio was at most 0.25.
As for VSWN, the enrichment ratio is at most 0.25.
As for ESGC, the enrichment ratio was at most 0.25.
Turning to QYRN, the enrichment ratio was at most 0.25.
EVDI: the enrichment ratio is at most 0.25.
On to PGYQ, for which the enrichment ratio is at most 0.25.
Regarding KQSS, the enrichment ratio is at most 0.25.
Consider KSSS, for which the enrichment ratio is at most 0.25.
For the variant TTSS, the enrichment ratio was determined as 15.9.
The figure for TSSS is 14.
Regarding YTSS, the enrichment ratio was at most 0.25.
The figure for FSSS is at most 0.25.
Turning to HVKP, the enrichment ratio is at most 0.25.
With MNYD, the enrichment ratio was at most 0.25.
Turning to VKMD, the enrichment ratio was at most 0.25.
In the case of ISKH, the enrichment ratio is at most 0.25.
KHQI: the enrichment ratio is at most 0.25.
For HSYE, the enrichment ratio is at most 0.25.
For the variant AEKC, the enrichment ratio is at most 0.25.
